Each structure is given as a SMILES string. “And” between values parts separate entries of the source, which are not always exact repeats. Equal values may be shown once. Inconclusive results are not listed. A call without a number means that no potency is given here. The source made the active and inactive calls. Calls follow the shape of the full dose curve.
Potency is read from the fitted curve at half-maximal effect.

A short description of this assay: Nuclear factor erythroid 2-related factor 2/antioxidant responsive element (Nrf2/ARE) small molecule agonists: luciferase reporter gene qHTS assay in human keratinocytes (AID 1919969). Also: nearly all actives have a fitted effect of over 35% in size. Conditions: KeratinoSens HaCaT ARE-luciferase, luminescence, 24 h; series mostly up to 92.4 µM. The source says: National Center for Advancing Translational Sciences [NCATS]
Division of Preclinical Innovation [DPI]
U.S. Environmental Protection Agency [EPA]
National Institutes of Environmental Health Sciences [NIEHS]
National Toxicology Program [NTP]
U.S. Food and Drug Administration [FDA]
Oxidative stress has been implicated in the pathogenesis of a variety of diseases ranging from cancer to neurodegeneration. The antioxidant response element (ARE) signaling pathway plays an important role in the amelioration of oxidative stress. The KeratinoSens (Givaudan, Switzerland) is an in vitro test method which quantifies luciferase induction as a measure of activation of Keap1-Nrf2-antioxidationt/electrophile response element (ARE) dependant pathway in HaCaT human keratinocytes stably transfected with a selectable plasmid. The KeratinoSens assay is a cell-based assay with a reporter cell line to detect potential skin sensitizers by their ability to induce the Nrf2/ARE-response. The activation of the report gene under culture conditions can be detected by ONE-Glo Luciferase Assay System (Promega, Madison, WI). This cell line has been used to screen the Tox21 10K compound library to identify agonists that induce oxidative stress. The cytotoxicity of the Tox21 compound library against the KS-ARE cell line was tested in parallel by measuring the cell viability using CellTiter- Fluor assay system (Promega, Madison, WI) in the same wells.
HaCaT derived cell line KeratinoSens were dispensed at 1,500 cells/5uL/well in 1536-well white wall/solid bottom plates using a Multidrop Combi (ThermoFisher Scientific, Waltham, MA) dispenser. After the assay plates were incubated at 37 C/5% CO2 for 5 h, 23 nL of compounds dissolved in DMSO, positive controls or DMSO only was transferred to the assay plate by a pintool workstation (Kalypsys, San Diego, CA). The plates were incubated at 37 C/5% CO2 for 23 h, followed by addition of 1uL/well of CellTiter-Fluor reagent into the assay plates using a Flying Reagent Dispenser (Aurora Discovery, San Diego, CA) for cell viability readout that measures cytotoxicity. After 1 h incubation at 37 C/5% CO2 the fluorescence intensity was measured using a ViewLux (PerkinElmer, Shelton, CT) plate reader. Then 4uL/well of One-Glo were added using a Flying Reagent Dispenser. After the plates were incubated at room temperature for 30 min, the luminescence intensity in the assay plates was measured using ViewLux plate reader.
On to `Cc1ccc([N+](=O)[O-])[c]2c1[O][Hg]2`, for which the Potency was 2.66 µM (active).

For `CCC[N+](CCC)(CCC)CCC`, the Potency result was “inactive”.

Regarding `CCCCCCC(=O)CCCCCC/C=C/C[C@@H](O)[C@H](O)[C@@](N)(CO)C(=O)O`, the activity, positive = activation is -3.71% [at 19 µM] (inactive).

Take `O.O.O.O=C([O-])[C@H]([O-])[C@@H]([O-])C(=O)[O-].O=C([O-])[C@H]([O-])[C@@H]([O-])C(=O)[O-].[K+].[K+].[Sb+3].[Sb+3]`: the Potency was 61.4 µM (active).

For the compound `CC1N=C(N)OC1c1ccccc1` (stereo not given), the Potency result is “inactive”.

On to `O=C1NCN(c2ccccc2)C12CCN(CC1COc3ccccc3O1)CC2` (stereo not given), for which the Potency result is “inactive”.

Take `CN1C(=O)CN=C(c2ccccc2)c2cc([N+](=O)[O-])ccc21`: the Potency result is “inactive”.

As for `COc1ccc(C(=O)c2c(C)n(CCN3CCOCC3)c3ccccc23)cc1`, the Potency entry was “inactive”.

As to `Nc1ccc(Sc2ccc(N)cc2)cc1`, the Potency is 68.6 µM (active).

On to `CSCCCN=C=S`, for which the Potency was 61.1 µM (active).

For `COP(=S)(NC(C)C)Oc1ccc(C)cc1[N+](=O)[O-]` (stereo not given), the Potency result was “inactive”.

Turning to `CC(C)(C)OO`, the Potency entry was “inactive”.

Consider `CCOC(=O)CCN(SN(C)C(=O)Oc1cccc2c1OC(C)(C)C2)C(C)C`, for which the Potency was 61.1 µM (active).

With `CC1=C(C(=O)O)N2C(=O)[C@@H](N)[C@H]2SC1`, the activity, positive = activation was -0.189% [at 19 µM] (inactive).

In the case of `CN(C)C(=O)Oc1cc(OC(=O)N(C)C)cc(C(O)CNC(C)(C)C)c1` (stereo not given), the Potency result was “inactive”.

As to `CCCN(CCC)c1c([N+](=O)[O-])cc(C(F)(F)F)cc1[N+](=O)[O-]`, the Potency was 19.3 µM (active) and 61.1 µM (active).

Take `CCCOCC(=Nc1ccc(Cl)cc1C(F)(F)F)n1ccnc1`: the Potency is 27.3 µM (active).

For `COC(N)=O`, the Potency entry was “inactive”.

Regarding `COC1CC(=C(c2cccs2)c2cccs2)C[N+](C)(C)C1` (stereo not given), the Potency result was “inactive”.

As to `CNC(=O)/C=C(\C)OP(=O)(OC)OC`, the Potency result is “inactive”.

For `COC1=CC(=O)O[C@@H](/C=C/c2ccc3c(c2)OCO3)C1`, the Potency entry was “inactive”.

On to `C=CCOC(=O)c1ccccc1N`, for which the Potency is 6.15 µM (active).

For the compound `CCOP(=O)(Sc1ccccc1)Sc1ccccc1`, the Potency was 61.1 µM (active).

As to `CCS(=O)(=O)C(C)(C)S(=O)(=O)CC`, the Potency result is “inactive”.

As to `Clc1ccccc1`, the Potency entry is “inactive”.

For the compound `Nc1ccc([N+](=O)[O-])cc1[N+](=O)[O-]`, the Potency entry is “inactive”.

Regarding `O=C(O)c1ccc2[nH]cc(CCCCN3CC=C(c4ccccc4)CC3)c2c1`, the Potency result is “inactive”.

In the case of `c1ccc(C2CC2)c(OCC2=NCCN2)c1`, the Potency entry is “inactive”.

For `Cc1nnc(-c2ccccc2)c(=O)n1N`, the Potency result was “inactive”.

As to `O=C(NC(=O)c1c(F)cccc1F)Nc1ccc(Oc2ccc(C(F)(F)F)cc2Cl)cc1F`, the Potency entry was “inactive”.

Regarding `Brc1ccc(Oc2ccc(Br)cc2Br)c(Br)c1`, the Potency is 6.12 µM (active).

Consider `C[C@@H]1CC2=CC(=O)CC[C@@H]2[C@H]2CC[C@@]3(C)[C@@H](CC[C@]3(C)O)[C@@H]21`, for which the Potency result was “inactive”.

In the case of `C[C@@H]1CC[C@@]2(OC1)O[C@H]1[C@@H](O)[C@H]3[C@@H]4CC[C@H]5C[C@@H](O[C@@H]6O[C@H](CO)[C@H](O[C@@H]7O[C@H](CO)[C@@H](O)[C@H](O[C@@H]8OC[C@@H](O)[C@H](O)[C@H]8O)[C@H]7O[C@@H]7O[C@H](CO)[C@@H](O)[C@H](O[C@@H]8O[C@H](CO)[C@@H](O)[C@H](O)[C@H]8O)[C@H]7O)[C@H](O)[C@H]6O)[C@H](O)C[C@]5(C)[C@H]4CC[C@]3(C)[C@H]1[C@@H]2C`, the Potency entry is “inactive”.

On to `CC(Cc1ccccc1)NCc1ccccc1Cl` (stereo not given), for which the Potency entry was “inactive”.

In the case of `CN1C(=O)COc2c(C(=O)NC3CN4CCC3CC4)cc(Cl)cc21` (stereo not given), the Potency entry was “inactive”.

As for `CC1(C)C(/C=C(\Cl)C(F)(F)F)C1C(=O)OC(C#N)c1cccc(Oc2ccccc2)c1` (stereo not given), the Potency entry was “inactive”.

With `Oc1ccc(C2(c3ccc(O)cc3)c3ccccc3-c3ccccc32)cc1`, the Potency is 0.969 µM (active).

Regarding `COC(=O)c1ccccc1S(=O)(=O)NC(=O)N(C)c1nc(C)nc(OC)n1`, the Potency result is “inactive”.

For `O=C(O)c1cccc(Cl)c1`, the Potency entry was “inactive”.

Regarding `CC(C)CC(C)N` (stereo not given), the Potency entry is “inactive”.

For the origin of these results see PubChem BioAssay (Tox21).
